Screening data: PubChem, National Center for Advancing Translational Sciences (NCATS)
PLK1 PBD inh: PLK1 (human) polo-box domain binding inhibition. Plk1 PBD binding of FITC phosphopeptide, fluorescence polarization. Potency, µM, for inactives: max response, negative = inhibition, hits mostly inhibitors. hit rate 2.8% among 360,000. AID 720504; further: series mostly up to about 57 µM; nearly all actives have a fitted effect of over 65% in size
ALDH1A1 block: ALDH1A1 (human) enzyme inhibition; P00352; Purified ALDH1A1, NADH fluorescence, propionaldehyde substrate; Potency, µM (titrated, usually from 75.3 µM), for inactives: at the top dose activity, negative = inhibition, usual class: inhibitors; hit rate 7.3% among 220,000; active means well fitted inhibition curve with a large enough effect, not every such curve was filed as active; inconclusive means small, poorly fitted or top-dose-only effect, or another doubt; inactive means no such curve, though single readings can be large or run the other way;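 further: plate controls were no enzyme wells and a reference inhibitor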
Target sequence (P00352 whole entry, looked up): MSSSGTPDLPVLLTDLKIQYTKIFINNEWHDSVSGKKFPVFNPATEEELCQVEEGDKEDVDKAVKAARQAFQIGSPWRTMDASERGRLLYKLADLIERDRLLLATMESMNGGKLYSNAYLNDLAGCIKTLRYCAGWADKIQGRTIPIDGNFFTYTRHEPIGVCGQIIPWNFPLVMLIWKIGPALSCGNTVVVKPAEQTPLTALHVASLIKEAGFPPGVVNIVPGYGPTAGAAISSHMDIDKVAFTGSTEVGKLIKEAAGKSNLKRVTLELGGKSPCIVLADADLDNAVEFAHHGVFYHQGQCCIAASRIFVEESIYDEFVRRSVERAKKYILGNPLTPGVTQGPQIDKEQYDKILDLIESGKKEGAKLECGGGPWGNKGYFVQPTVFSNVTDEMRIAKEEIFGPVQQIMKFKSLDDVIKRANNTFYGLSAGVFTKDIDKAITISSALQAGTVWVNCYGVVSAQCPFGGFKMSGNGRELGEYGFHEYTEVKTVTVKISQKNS
Sfp PPTase inh: blocks B. subtilis Sfp PPTase activity; Q9F4F7; Biochemical Sfp PPTase activity, qHTS; Potency, µM, without a hit: largest response in the series, negative = inhibition, usual class: inhibitors; hit rate 3.5% among 310,000; AID 1490;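 further: the enzyme is Sfp with the accession as filed and its product quenches rhodamine fluorescence; 0% = enzyme reaction without inhibitor and -100% = no enzyme wells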
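Step 1, compound plus 15 nM Sfp-PPTase, 15 min, room temperature. Step 2, add rhodamine-CoA (5 uM) and BHQ-2-YbbR (12.5 uM). Step 3, read 525/598 nm fluorescence at 0 and 30 min.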
Gal4-VP16 FLuc: counter-screen for ROR gamma inhibitors: Gal4-VP16 reporter | Drosophila S2 Gal4-VP16 UAS-luciferase, luminescence, 20 h | Potency, µM (titrated, usually from 53.6 µM), for the others: at the top dose activity, negative = inhibition, actives largely listed as inhibitors | hit rate 3.5% among 310,000;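 further: Gal4-VP16 expression switched on by copper sulfate through the metallothionein promoter; nearly all actives have a fitted effect of over 50% in size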
RORgamma inh: blocks mouse ROR gamma transcriptional activity; P51450; Drosophila S2 Gal4-RORgamma UAS-luciferase reporter, 20 h; Potency, µM (titrated, usually from 53.6 µM), inactives show at the top dose activity change, negative = inhibition, most hits filed as inhibitors; hit rate 5.4% among 310,000; further: nearly all actives have a fitted effect of over 60% in size
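Compounds are pin-transferred onto Drosophila Schneider cells expressing a copper-inducible Gal4–ROR gamma transactivation domain fusion. After 1 hr, copper sulfate is added to 700 uM final; luciferase is read 20 hr later.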
Numbers without * were called inactive; ? = inconclusive; nt = no result given; [ ] = another dose, or the depositor's remark. An excerpt weighted towards active compounds, which were near 12% of everything screened. Unless noted, the call rests on the fitted dose curve; in most records, active means well fitted curve in the direction sought with a large enough effect; inconclusive means small, poorly fitted or top-dose-only effect, or another doubt; inactive means no such curve, though single readings can be large; an effect the other way counts as inactive or inconclusive. Unless noted, on the % scale 0 is the no-effect control and ±100 the full control effect; potency means the concentration at half of the fitted maximal effect.

SMILES | PLK1 PBD inh | ALDH1A1 block | Sfp PPTase inh | Gal4-VP16 FLuc | RORgamma inh
CCNc1nc(NCC)nc(N(C#N)CCOc2ccccc2)n1 | 10.6µM* | ? | 7.5% | 7.4% | 17.6%
S=C(NCc1ccc2[nH]c3c(c2c1)CCCC3)Nc1ccccc1 | -1.3% | -11.6% | 5.2% | 10µM* | 1.78µM*
COc1ccc(C(=O)Oc2cccnc2)cc1OC | 0.8% | 10µM* | -10.9% | 3.0% | -3.3%
COc1ccc(CNC(=O)C[C@H]2C[C@H](C(=O)N3CCCCC3)[C@@]3(C)c4[nH]c5cc(CCC(=O)N(C)C)ccc5c4CCN3C2=O)cc1OC | -2.4% | nt | nt | nt | nt
C=C(CO)C1Cc2c(ccc3c2OC2COc4cc(OC)c(OC)cc4C2C3=O)O1 (stereo not drawn) | nt | 22.4µM* | 5.4% | ? | ?
CCC(Sc1ncccc1C(=O)O)C(=O)N1CCCC1 (stereo not drawn) | -17.3% | -8.8% | 11.2µM* | -17.9% | -35.2%
N#Cc1c(/N=C/C=C/c2ccccc2)sc2c1CCCC2 | 9.47µM* | 7.94µM* | 25.1µM* | -8.1% | 4.5%
O=C(COC(=O)C1CCN(S(=O)(=O)c2cc([N+](=O)[O-])ccc2Cl)CC1)Nc1ncc(Cl)cc1Cl | ? | 6.31µM* | -3.8% | -6.0% | -2.1%
O=C(NCCN1CCN(c2ccccc2)CC1)c1ccccc1F | 23.8µM* | nt | 4.0% | 12.9% | 30.2%
CN(C)CCCNc1nc2cc(-c3ccc4c(ccn4C)c3)sc2c(=O)n1C | -12.8% | nt | nt | nt | nt
CCc1sc(C(=O)Nc2ncccc2C)cc1C | 3.0% | nt | 7.7% | -14.8% | -4.7%
CCCCCCCCCCCCC/C=C\[C@@H](O)[C@H](CO)NC(C)=O | nt | -1.5% | -3.8% | -3.4% | 12.0%
CCCNC(=O)NNC(=O)c1ccc(F)cc1 | 23.8µM* | 17.1% | 20.0% | -6.9% | -1.7%
CC(=O)Nc1nc2n(n1)C(c1ccc(Cl)cc1)C=C(C)N2 (stereo not drawn) | -6.6% | ? | 56.2µM* | 1.5% | -22.6%
C=C1c2cccc(O)c2C(O)=C2C(=O)[C@@]3(O)C(O)=C(C(N)=O)C(=O)[C@@H](N(C)C)[C@@H]3[C@@H](O)[C@H]12 | nt | 5.9%[20.9 µM] | ? | -6.2%[17 µM] | 19.9%[2.98 µM]
CC(O)CSc1nc2c(c(=O)[nH]c(=O)n2C)n1Cc1ccccc1 (stereo not drawn) | -1.0% | nt | 15.9% | -1.6% | 2.2%
O=C(NCc1cc(Cl)cc(Cl)c1)c1csc([C@@H]2C[C@H](O)[C@@H](CO)O2)n1 | -3.8% | nt | nt | nt | nt
CC(=O)NCCNc1nc(-c2ccccc2Cl)nc2ccccc12 | nt | ? | 0.4% | 8.0% | -14.5%
CC(=O)OC[C@@H]1O[C@H](CCO/N=C(\C)CCC(=O)OC[C@@H]2O[C@H](C#Cc3ccccc3)C=C[C@@H]2Oc2ccc(C)cc2)C=C[C@@H]1OC(C)=O | nt | 17.7%[13.5 µM] | -14.4% | 6.0%[10 µM] | 13.6%[10 µM]
Cc1ccc(OCc2n[nH]c(=S)n2-c2ccccc2)cc1C | -3.9% | -7.7% | -0.8% | ? | 2µM*
Cc1cc(C)cc(-n2ncc3c2CCCC3NC(=O)C2(C(N)=O)CC2)c1 (stereo not drawn) | -4.2% | nt | 11.2% | -15.9% | 23.1%
O=C(NCCc1c[nH]c2ccccc12)c1ccccc1O | nt | nt | 8.3% | -21.4% | 30.2%
CC(=O)OCC(=O)[C@]1(O)C(OC(C)=O)CC2C3CCC4=CC(=O)C=C[C@@]4(C)[C@]3(F)C(O)C[C@]21C (stereo partly drawn) | nt | 6.9% | -1.4% | -10.8% | 12.2%
COc1ccc(CN2CCN(C(=O)c3cccc4ccccc34)CC2)cc1Br | -10.5% | nt | 56.2µM* | ? | 15.5%
CN1CCN(CCC(=O)N/N=C/c2cc3c(cc2[N+](=O)[O-])OCO3)CC1 | 2.6% | nt | -5.9% | 9.0% | 4.1%
SMILES | PLK1 PBD inh | ALDH1A1 block | Sfp PPTase inh | Gal4-VP16 FLuc | RORgamma inh
O=C(CCNC(=O)c1ccc([N+](=O)[O-])cc1)NCc1ccco1 | -7.6% | nt | nt | nt | nt
Cc1cccc2c(N=O)c(O)[nH]c12 | 3.77µM* | nt | 5.7% | -1.8% | 6.3%
Nc1nonc1C(=O)N/N=C/c1ccc(-c2ccc(Cl)c(C(=O)O)c2)o1 | -11.9% | 3.98µM* | 8.91µM* | -5.6% | -2.2%
Cc1ccc(NS(=O)(=O)c2cc(NC(=O)c3ccc4c(c3)NC(=O)CS4)ccc2C)c(C)c1 | 9.47µM* | 14.1µM* | 10µM* | -7.2% | 9.8%
NC1=NC(S)C2N=CN=C2N1 (stereo not drawn) | nt | ? | 56.2µM* | 29.8% | -24.0%
C=CCn1c(SCC(=O)N2CCN(c3ccccc3)CC2)nc2c([nH]c3ccccc32)c1=O | 1.2% | nt | 1.5% | -13.7% | 0.6%
CCOc1ccccc1C(=O)N/N=C/c1ccoc1 | -9.3% | nt | 16.0% | 0.2% | -10.2%
CCC[N+]1(CC#CC(O)(c2ccccc2)C2CCCCC2)CCCCC1 (stereo not drawn) | 5.7% | nt | -10.3% | 6.3% | 1.5%
Cc1n[nH]c(C)c1C(=O)CC1(O)C(=O)N(CCc2ccccc2)c2ccc(Br)cc21 (stereo not drawn) | 0.9% | ? | -9.2% | -8.6% | 1.2%
COc1ccc(C)cc1Nc1n[n+](-c2ccccc2)c(-c2ccc(N(C)C)cc2)s1 | 4.5% | nt | 20µM* | 5.62µM* | 11.2µM*
CN(C)C(=O)c1ccc(-c2nc(N(C)C)c3ccccc3n2)cc1 | nt | ? | 4.3% | -15.1% | 11.6%
Cc1cccc(C(=O)NC(=S)NNC(=O)c2ccccc2Cl)c1 | -15.4% | 22.4µM* | -18.7% | ? | 4.47µM*
COc1ccc2oc(=O)c(C(=O)N3CCN(C(=O)c4ccco4)CC3)cc2c1 | 29.9µM* | nt | -21.2% | -4.1% | 10.0%
CCC(=O)NC1Cc2ccccc2C(c2ccccc2)C1 (stereo not drawn) | nt | -6.1% | -6.4% | nt | nt
C/C(=N\NC(=O)NC1CCCCC1)c1ccc(Cl)s1 | -4.0% | nt | 8.2% | 5.1% | 0.0%
CN(C)CCCN=c1cc(-c2ccccc2)oc2ccc(Cl)cc12 | -1.6% | -0.8% | -16.3% | -20.8% | ?
COc1ccc(Cc2c(C3CCCCC3)nc3c(Cl)cc(C(F)(F)F)cn23)c(C)c1 | -13.0% | nt | nt | nt | nt
CC(C)(C)C(=O)OCOP(=O)(OCOC(=O)C(C)(C)C)C(C)(Oc1ccc(O)cc1)P(=O)(OCOC(=O)C(C)(C)C)OCOC(=O)C(C)(C)C | nt | ? | ? | 6.7% | -16.2%
CCN1C=C(C(=O)c2ccccc2)C(=O)CC1 | -6.3% | nt | nt | nt | nt
Cc1cc(S(=O)(=O)N2CCC(N3CCCCC3)CC2)ccc1-n1cnnn1 | 3.2% | 0.0282µM* | 1.0% | -10.8% | -23.2%
Cc1ccnc(SC2CC(=O)N(c3ccc([N+](=O)[O-])cc3)C2=O)n1 (stereo not drawn) | -16.0% | nt | 1.8% | ? | ?
[O-]c1c[n+](-c2ccc(-[n+]3cc([O-])on3)cc2)no1 | -9.3% | ? | 56.2µM* | -25.3%[10 µM] | 1.6%
Cc1ccc2oc(/N=C(\N)NC(=O)C3CC3)nc2c1 | -3.7% | nt | 3.7% | ? | 7.08µM*
N#Cc1cc2c(nc1SCc1ccc(Cl)cc1)CCCC2 | -9.4% | ? | ? | 14.2% | ?
O=C(Nc1nnc([C@@H]2C[C@H](O)[C@@H](CO)O2)s1)Nc1ccccc1C(F)(F)F | -6.2% | nt | nt | nt | nt
